# According to article PMC11006913:
# Substitutions are numbered along the chain they refer to.
# Tests used:
# Assay in all cases: PBM; 200 nM protein, PBS
# Conditions in all cases: dsDNA, one strand shown
# [1] = biological target: SHOX (Homo sapiens, UniProt O15266 103-189)
# [2] = biological target: HOXB9 (Homo sapiens, UniProt P17482 171-250, T197M)
# [3] = biological target: HOXB9 (Homo sapiens, UniProt P17482 171-250)
# [4] = biological target: SHOX (Homo sapiens, UniProt O15266 103-189, R173C)
# [5] = biological target: HOXB9 (Homo sapiens, UniProt P17482 171-250, R186Q)
# [6] = biological target: NKX3-2 (Homo sapiens, UniProt P78367 192-278, P234S)
# [7] = biological target: NKX3-2 (Homo sapiens, UniProt P78367 192-278)
# [8] = biological target: CRX (Homo sapiens, UniProt O43186 26-111)
# [9] = biological target: CRX (Homo sapiens, UniProt O43186 26-111, E42D)
# [10] = biological target: PITX2 (Homo sapiens, UniProt Q99697 72-157)
# [11] = biological target: CRX (Homo sapiens, UniProt O43186 26-111, R41L)
# [12] = biological target: T1, NKX2-4 (Homo sapiens, UniProt Q9H2Z4 175-261, P217L)
# T1 sequence: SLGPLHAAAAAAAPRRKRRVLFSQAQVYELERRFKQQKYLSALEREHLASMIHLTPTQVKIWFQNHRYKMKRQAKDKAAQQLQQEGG
# [13] = biological target: T2, VENTX (Homo sapiens, UniProt O95231 78-163, R121Q)
# T2 sequence: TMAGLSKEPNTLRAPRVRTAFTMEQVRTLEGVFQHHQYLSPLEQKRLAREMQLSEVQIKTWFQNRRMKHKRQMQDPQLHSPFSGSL
# [14] = biological target: T3, VENTX (Homo sapiens, UniProt O95231 78-163)
# T3 sequence: T2 sequence with Q44R
# [15] = biological target: T4, NKX2-4 (Homo sapiens, UniProt Q9H2Z4 175-261, T231S)
# T4 sequence: T1 sequence with L43P, T57S
# [16] = biological target: T5, VENTX (Homo sapiens, UniProt O95231 78-163, Y115F)
# T5 sequence: T2 sequence with Y38F, Q44R
# [17] = biological target: T6, NKX2-4 (Homo sapiens, UniProt Q9H2Z4 175-261)
# T6 sequence: T1 sequence with L43P
# [18] = biological target: ALX1 (Homo sapiens, UniProt Q15699 118-204, L144V)
# [19] = biological target: ALX3 (Homo sapiens, UniProt O95076 139-225, N203Q)
# [20] = biological target: ALX1 (Homo sapiens, UniProt Q15699 118-204, L144R)
# [21] = biological target: ALX3 (Homo sapiens, UniProt O95076 139-225)
# [22] = biological target: T7, NKX2-4 (Homo sapiens, UniProt Q9H2Z4 175-261, R246Q)
# T7 sequence: T1 sequence with L43P, R72Q
# [23] = biological target: ALX3 (Homo sapiens, UniProt O95076 139-225, L168Q)
# [24] = biological target: ALX3 (Homo sapiens, UniProt O95076 139-225, L168V)
# [25] = biological target: ALX1 (Homo sapiens, UniProt Q15699 118-204)
# [26] = biological target: ALX3 (Homo sapiens, UniProt O95076 139-225, N203S)
# [27] = biological target: HOXB6 (Homo sapiens, UniProt P17509 132-218, K202E)
# [28] = biological target: HOXB6 (Homo sapiens, UniProt P17509 132-218)
# [29] = biological target: T8, SIX6 (Homo sapiens, UniProt O95475 114-200, L167I)
# T8 sequence: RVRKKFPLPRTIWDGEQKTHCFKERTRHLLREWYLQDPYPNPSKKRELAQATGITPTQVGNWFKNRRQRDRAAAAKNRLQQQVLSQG
# [30] = biological target: T9, SIX6 (Homo sapiens, UniProt O95475 114-200, L143V)
# T9 sequence: T8 sequence with L30V, I54L
# [31] = biological target: T10, SIX6 (Homo sapiens, UniProt O95475 114-200, H141N)
# T10 sequence: T8 sequence with H28N, I54L
# [32] = biological target: T11, SIX6 (Homo sapiens, UniProt O95475 114-200, T165P)
# T11 sequence: T8 sequence with T52P, I54L
# [33] = biological target: T12, SIX6 (Homo sapiens, UniProt O95475 114-200, L167M)
# T12 sequence: T8 sequence with I54M
# [34] = biological target: T13, SIX6 (Homo sapiens, UniProt O95475 114-200, L143M)
# T13 sequence: T8 sequence with L30M, I54L
# [35] = biological target: T14, SIX6 (Homo sapiens, UniProt O95475 114-200, L143I)
# T14 sequence: T8 sequence with L30I, I54L
# [36] = biological target: T15, SIX6 (Homo sapiens, UniProt O95475 114-200, T165G)
# T15 sequence: T8 sequence with T52G, I54L
# [37] = biological target: T16, SIX6 (Homo sapiens, UniProt O95475 114-200, T139Q)
# T16 sequence: T8 sequence with T26Q, I54L
# [38] = biological target: T17, SIX6 (Homo sapiens, UniProt O95475 114-200, T165A)
# T17 sequence: T8 sequence with T52A, I54L
# [39] = biological target: T18, SIX6 (Homo sapiens, UniProt O95475 114-200, L167V)
# T18 sequence: T8 sequence with I54V
# [40] = biological target: T19, SIX6 (Homo sapiens, UniProt O95475 114-200)
# T19 sequence: T8 sequence with I54L
# [41] = biological target: T20, SIX6 (Homo sapiens, UniProt O95475 114-200, T165I)
# T20 sequence: T8 sequence with T52I, I54L
# [42] = biological target: PROP1 (Homo sapiens, UniProt O75360 56-141)
# [43] = biological target: PROP1 (Homo sapiens, UniProt O75360 56-141, R99H)
# [44] = biological target: PROP1 (Homo sapiens, UniProt O75360 56-141, F88S)
# Sequence of PROP1 (Homo sapiens, UniProt O75360 56-141, F88S) (O75360 56-141 F88S): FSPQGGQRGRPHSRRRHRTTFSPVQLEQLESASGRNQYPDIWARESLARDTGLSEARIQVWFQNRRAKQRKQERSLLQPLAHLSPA
# Sequence of SHOX (Homo sapiens, UniProt O15266 103-189, R173C) (O15266 103-189 R173C): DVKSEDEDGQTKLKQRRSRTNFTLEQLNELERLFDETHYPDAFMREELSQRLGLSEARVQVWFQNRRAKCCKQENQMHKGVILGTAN
# Sequence of SHOX (Homo sapiens, UniProt O15266 103-189) (O15266 103-189): as the sequence (O15266 103-189 R173C) above, with C71R counted along it
# Sequence of HOXB9 (Homo sapiens, UniProt P17482 171-250) (P17482 171-250): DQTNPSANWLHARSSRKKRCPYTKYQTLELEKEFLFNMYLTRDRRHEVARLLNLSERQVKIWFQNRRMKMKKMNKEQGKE
# Sequence of HOXB9 (Homo sapiens, UniProt P17482 171-250, R186Q) (P17482 171-250 R186Q): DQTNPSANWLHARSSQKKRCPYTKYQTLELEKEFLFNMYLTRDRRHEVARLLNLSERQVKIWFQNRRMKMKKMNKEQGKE
# Sequence of HOXB9 (Homo sapiens, UniProt P17482 171-250, T197M) (P17482 171-250 T197M): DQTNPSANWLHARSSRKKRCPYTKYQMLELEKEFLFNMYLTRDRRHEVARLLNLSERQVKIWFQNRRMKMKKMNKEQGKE
# Sequence of CRX (Homo sapiens, UniProt O43186 26-111, R41L) (O43186 26-111 R41L): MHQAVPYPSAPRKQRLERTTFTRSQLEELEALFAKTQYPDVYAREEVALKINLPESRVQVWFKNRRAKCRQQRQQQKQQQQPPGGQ
# Sequence of CRX (Homo sapiens, UniProt O43186 26-111) (O43186 26-111): as the sequence (O43186 26-111 R41L) above, with L16R counted along it
# Sequence of ALX1 (Homo sapiens, UniProt Q15699 118-204) (Q15699 118-204): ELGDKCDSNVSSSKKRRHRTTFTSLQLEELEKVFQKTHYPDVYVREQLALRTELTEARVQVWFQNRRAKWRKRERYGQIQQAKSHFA
# Sequence of ALX3 (Homo sapiens, UniProt O95076 139-225) (O95076 139-225): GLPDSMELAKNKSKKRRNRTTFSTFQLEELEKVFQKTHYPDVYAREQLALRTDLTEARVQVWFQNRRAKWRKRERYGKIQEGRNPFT
# Sequence of CRX (Homo sapiens, UniProt O43186 26-111, E42D) (O43186 26-111 E42D): as the sequence (O43186 26-111 R41L) above, with L16R, E17D counted along it
# Sequence of ALX3 (Homo sapiens, UniProt O95076 139-225, L168V) (O95076 139-225 L168V): as the sequence (O95076 139-225) above, with L30V counted along it
# Sequence of ALX1 (Homo sapiens, UniProt Q15699 118-204, L144V) (Q15699 118-204 L144V): as the sequence (Q15699 118-204) above, with L27V counted along it
# Sequence of ALX3 (Homo sapiens, UniProt O95076 139-225, N203Q) (O95076 139-225 N203Q): as the sequence (O95076 139-225) above, with N65Q counted along it
# Sequence of ALX1 (Homo sapiens, UniProt Q15699 118-204, L144R) (Q15699 118-204 L144R): as the sequence (Q15699 118-204) above, with L27R counted along it
# Sequence of NKX3-2 (Homo sapiens, UniProt P78367 192-278) (P78367 192-278): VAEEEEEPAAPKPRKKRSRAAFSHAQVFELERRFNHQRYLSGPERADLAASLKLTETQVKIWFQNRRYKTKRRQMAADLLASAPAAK
# Sequence of PROP1 (Homo sapiens, UniProt O75360 56-141, R99H) (O75360 56-141 R99H): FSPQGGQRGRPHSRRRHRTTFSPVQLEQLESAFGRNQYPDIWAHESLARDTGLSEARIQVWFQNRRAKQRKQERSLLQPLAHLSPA
# Sequence of ALX3 (Homo sapiens, UniProt O95076 139-225, L168Q) (O95076 139-225 L168Q): as the sequence (O95076 139-225) above, with L30Q counted along it
# Sequence of HOXB6 (Homo sapiens, UniProt P17509 132-218) (P17509 132-218): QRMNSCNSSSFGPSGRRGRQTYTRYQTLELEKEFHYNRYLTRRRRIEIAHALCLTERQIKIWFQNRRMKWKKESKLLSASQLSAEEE
# Sequence of NKX3-2 (Homo sapiens, UniProt P78367 192-278, P234S) (P78367 192-278 P234S): as the sequence (P78367 192-278) above, with P43S counted along it
# Sequence of HOXB6 (Homo sapiens, UniProt P17509 132-218, K202E) (P17509 132-218 K202E): as the sequence (P17509 132-218) above, with K71E counted along it
# Sequence of ALX3 (Homo sapiens, UniProt O95076 139-225, N203S) (O95076 139-225 N203S): as the sequence (O95076 139-225) above, with N65S counted along it
# Sequence of PROP1 (Homo sapiens, UniProt O75360 56-141) (O75360 56-141): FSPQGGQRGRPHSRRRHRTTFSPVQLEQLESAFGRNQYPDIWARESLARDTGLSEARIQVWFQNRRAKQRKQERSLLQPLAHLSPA
sequence,measurement,setting,value
GCCGGGCA,binding signal,[1],"7.25 upbm affinity estimate (log intensity, higher = more binding, comparable within an allelic series)"
same,binding signal,[2],"8.48 upbm affinity estimate (log intensity, higher = more binding, comparable within an allelic series)"
same,binding signal,[3],"8.45 upbm affinity estimate (log intensity, higher = more binding, comparable within an allelic series)"
same,binding signal,[4],"7.18 upbm affinity estimate (log intensity, higher = more binding, comparable within an allelic series)"
same,binding signal,[5],"8.59 upbm affinity estimate (log intensity, higher = more binding, comparable within an allelic series)"
same,binding signal,[6],"10.6 upbm affinity estimate (log intensity, higher = more binding, comparable within an allelic series)"
same,binding signal,[7],"10.6 upbm affinity estimate (log intensity, higher = more binding, comparable within an allelic series)"
GATTAATC,binding signal,[1],"10.2 upbm affinity estimate (log intensity, higher = more binding, comparable within an allelic series)"
same,binding signal,[8],"13.2 upbm affinity estimate (log intensity, higher = more binding, comparable within an allelic series)"
same,binding signal,[9],"13 upbm affinity estimate (log intensity, higher = more binding, comparable within an allelic series)"
same,binding signal,[10],"12.9 upbm affinity estimate (log intensity, higher = more binding, comparable within an allelic series)"
same,binding signal,[11],"12.9 upbm affinity estimate (log intensity, higher = more binding, comparable within an allelic series)"
AATCGGTA,binding signal,[1],"8.66 upbm affinity estimate (log intensity, higher = more binding, comparable within an allelic series)"
TTAGGAAA,binding signal,[1],"8.58 upbm affinity estimate (log intensity, higher = more binding, comparable within an allelic series)"
GCCGTAGC,binding signal,[1],"6.96 upbm affinity estimate (log intensity, higher = more binding, comparable within an allelic series)"
same,binding signal,[12],"9.17 upbm affinity estimate (log intensity, higher = more binding, comparable within an allelic series)"
same,binding signal,[13],"7.91 upbm affinity estimate (log intensity, higher = more binding, comparable within an allelic series)"
same,binding signal,[14],"7.82 upbm affinity estimate (log intensity, higher = more binding, comparable within an allelic series)"
same,binding signal,[15],"9.15 upbm affinity estimate (log intensity, higher = more binding, comparable within an allelic series)"
same,binding signal,[16],"7.86 upbm affinity estimate (log intensity, higher = more binding, comparable within an allelic series)"
same,binding signal,[17],"9.34 upbm affinity estimate (log intensity, higher = more binding, comparable within an allelic series)"
same,binding signal,[18],"6.19 upbm affinity estimate (log intensity, higher = more binding, comparable within an allelic series)"
same,binding signal,[19],"7.67 upbm affinity estimate (log intensity, higher = more binding, comparable within an allelic series)"
same,binding signal,[4],"7.22 upbm affinity estimate (log intensity, higher = more binding, comparable within an allelic series)"
same,binding signal,[20],"6.26 upbm affinity estimate (log intensity, higher = more binding, comparable within an allelic series)"
same,binding signal,[21],"7.55 upbm affinity estimate (log intensity, higher = more binding, comparable within an allelic series)"
same,binding signal,[22],"9.33 upbm affinity estimate (log intensity, higher = more binding, comparable within an allelic series)"
same,binding signal,[23],"7.74 upbm affinity estimate (log intensity, higher = more binding, comparable within an allelic series)"
same,binding signal,[24],"7.76 upbm affinity estimate (log intensity, higher = more binding, comparable within an allelic series)"
same,binding signal,[25],"6.18 upbm affinity estimate (log intensity, higher = more binding, comparable within an allelic series)"
same,binding signal,[26],"7.68 upbm affinity estimate (log intensity, higher = more binding, comparable within an allelic series)"
AATCGTGT,binding signal,[1],"8.39 upbm affinity estimate (log intensity, higher = more binding, comparable within an allelic series)"
GCTCCGAC,binding signal,[1],"7.2 upbm affinity estimate (log intensity, higher = more binding, comparable within an allelic series)"
same,binding signal,[13],"8.1 upbm affinity estimate (log intensity, higher = more binding, comparable within an allelic series)"
same,binding signal,[14],"8.29 upbm affinity estimate (log intensity, higher = more binding, comparable within an allelic series)"
same,binding signal,[16],"8.19 upbm affinity estimate (log intensity, higher = more binding, comparable within an allelic series)"
same,binding signal,[27],"9.12 upbm affinity estimate (log intensity, higher = more binding, comparable within an allelic series)"
same,binding signal,[4],"7.25 upbm affinity estimate (log intensity, higher = more binding, comparable within an allelic series)"
same,binding signal,[28],"9.05 upbm affinity estimate (log intensity, higher = more binding, comparable within an allelic series)"
GGGCCGAA,binding signal,[1],"7.23 upbm affinity estimate (log intensity, higher = more binding, comparable within an allelic series)"
same,binding signal,[29],"8.79 upbm affinity estimate (log intensity, higher = more binding, comparable within an allelic series)"
same,binding signal,[30],"8.79 upbm affinity estimate (log intensity, higher = more binding, comparable within an allelic series)"
same,binding signal,[31],"8.73 upbm affinity estimate (log intensity, higher = more binding, comparable within an allelic series)"
same,binding signal,[32],"8.89 upbm affinity estimate (log intensity, higher = more binding, comparable within an allelic series)"
same,binding signal,[33],"8.8 upbm affinity estimate (log intensity, higher = more binding, comparable within an allelic series)"
same,binding signal,[34],"8.64 upbm affinity estimate (log intensity, higher = more binding, comparable within an allelic series)"
same,binding signal,[35],"8.74 upbm affinity estimate (log intensity, higher = more binding, comparable within an allelic series)"
same,binding signal,[36],"8.79 upbm affinity estimate (log intensity, higher = more binding, comparable within an allelic series)"
same,binding signal,[37],"8.8 upbm affinity estimate (log intensity, higher = more binding, comparable within an allelic series)"
same,binding signal,[38],"8.73 upbm affinity estimate (log intensity, higher = more binding, comparable within an allelic series)"
same,binding signal,[4],"7.18 upbm affinity estimate (log intensity, higher = more binding, comparable within an allelic series)"
same,binding signal,[39],"8.77 upbm affinity estimate (log intensity, higher = more binding, comparable within an allelic series)"
same,binding signal,[40],"8.68 upbm affinity estimate (log intensity, higher = more binding, comparable within an allelic series)"
same,binding signal,[41],"8.82 upbm affinity estimate (log intensity, higher = more binding, comparable within an allelic series)"
CCGCATCC,binding signal,[1],"7.26 upbm affinity estimate (log intensity, higher = more binding, comparable within an allelic series)"
same,binding signal,[13],"8.27 upbm affinity estimate (log intensity, higher = more binding, comparable within an allelic series)"
same,binding signal,[2],"8.5 upbm affinity estimate (log intensity, higher = more binding, comparable within an allelic series)"
same,binding signal,[14],"8.44 upbm affinity estimate (log intensity, higher = more binding, comparable within an allelic series)"
same,binding signal,[16],"8.27 upbm affinity estimate (log intensity, higher = more binding, comparable within an allelic series)"
same,binding signal,[3],"8.49 upbm affinity estimate (log intensity, higher = more binding, comparable within an allelic series)"
same,binding signal,[4],"7.23 upbm affinity estimate (log intensity, higher = more binding, comparable within an allelic series)"
same,binding signal,[42],"6.85 upbm affinity estimate (log intensity, higher = more binding, comparable within an allelic series)"
same,binding signal,[43],"6.89 upbm affinity estimate (log intensity, higher = more binding, comparable within an allelic series)"
same,binding signal,[5],"8.51 upbm affinity estimate (log intensity, higher = more binding, comparable within an allelic series)"
same,binding signal,[44],"6.67 upbm affinity estimate (log intensity, higher = more binding, comparable within an allelic series)"
ATTATGCC,binding signal,[1],"9.49 upbm affinity estimate (log intensity, higher = more binding, comparable within an allelic series)"
